PubChem BioAssay (NCI)
This is part of a sample that, as a whole, favours compounds with a hit. Of some 83,000 tested, about 20% had one in any assay.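 In brief: 96-well plates, 48 h treatment, single concentration, percent growth endpoint.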 Activity calls are given as the source filed them. The calls were made as follows: active = growth percent below 10; inactive = the rest.

test system: MDA-MB-468 breast; assay: NCI-60 one-dose screen, 48 h (100 = growth as untreated, 0 = no growth, -100 = all killed); conditions: 10 µM unless noted

Row | Structure (SMILES) | growth
1 | O=C(/C=C/c1cccc(Cl)c1)c1cccc(OCCCCOc2cccc(C(=O)/C=C/c3cccc(Cl)c3)c2)c1 | 99.2% (inactive)
2 | CCOC(=O)N1CCN(CCCCl)CC1 | 97.4% (inactive)
3 | Oc1ccc(Nc2ccccc2)cc1 | 86.4% (inactive)
4 | CCCCCCCCCCCCNc1ncnc2[nH]ncc12 | 55.7% (inactive)
5 | COc1cc(C2CC(c3cccc(Nc4ccncc4)c3)=NN2c2cc(Cl)cc(Cl)c2)cc(OC)c1OC (configuration not stated) | -11.9% (active)
6 | CC1Cc2c(Cl)ncnc2N(C)c2ccc(Cl)cc21 (configuration not stated) | -35.8% (active)
7 | Cc1cc2c(c(C)c1Cl)C(=O)/C(=C/c1ccc(O)c(O)c1)O2 | 109% (inactive)
8 | Cc1ccc(-c2nc([P+](c3ccccc3)(c3ccccc3)c3ccccc3)c(N3CCOCC3)o2)cc1 | -27.6% (active)
9 | COc1ccc(C/C(C)=C(\c2ccc(O)cc2)c2ccc(OCCCN(C)C)cc2)cc1 | 86.8% (inactive)
10 | CCOC(=O)C1C(=O)OC2CCCCC21 (configuration not stated) | 110% (inactive)
11 | CC1CC(C)(C)OB(OC(C)CC(C)(C)OB2OC(C)CC(C)(C)O2)O1 (configuration not stated) | 105% (inactive)
12 | N#CC(=Nc1cccc(F)c1)C1=C(O)c2ccccc2C1=O | 75.2% (inactive)
13 | COc1cc2c(cc1OC)[C@H](C(=O)O)[C@@H](c1ccc(OC(C)C)c(OC)c1)N(C)C2=O | 105% (inactive)
14 | O=C1/C=C/[C@@H](O)[C@@H]2C[C@@H](O)C[C@H]2/C=C/CCC[C@H](C(F)(F)F)O1 | -69.1% (active)
15 | O=C(CCN1C(=O)/C(=C/c2ccccc2)SC1=S)N1CCOCC1 | 51.9% (inactive)
16 | Cc1c2c(cc3c1[nH]c1ccccc13)C=NCC2 | 80.2% (inactive)
17 | O=C1c2cccc3cccc(c23)C(=O)N1CCCCCCCCCCN1C(=O)c2cccc3cccc(c23)C1=O | 112% (inactive)
18 | CC1(C)CCC(=NNC(N)=S)CC1 | 103% (inactive)
19 | COc1cc(NC(=O)C2=C(C)NC(C)=C(C(=O)Nc3cc(OC)c(Cl)cc3OC)C2c2cccc([N+](=O)[O-])c2)c(OC)cc1Cl | -11.7% (active)
20 | C[C@H]1[C@H](C)CC[C@]2(C(=O)O)CC[C@]3(C)C(=CC[C@@H]4[C@@]5(C)C/C(=C/c6cccnc6)[C@H](O)C(C)(C)[C@@H]5CC[C@]43C)[C@H]12 | 5.39% [100 µM] (active)
21 | CCn1cc(C(=O)NN=C2CCCC2)c(=O)c2ccc(C)nc21 | 91.8% (inactive)
22 | CCN1C(=O)N(CC)C2C1NN=c1s/c(=C\c3ccc(C(F)(F)F)cc3)c(=O)n12 (configuration not stated) | 9.87% (active)
